# Records with an inconclusive call do not appear. Where a call stands in place of a potency, no number is given. Some structures have more than one record in an assay (separate samples or runs), and their calls can disagree. Active and inactive are the calls of the source. Calls follow the shape of the full dose curve.
# Target: Retinoic acid receptor RXR-alpha (Homo sapiens) (UniProt P19793)
# Test: qHTS assay to identify small molecule agonists of the RXR signaling pathway (AID 1159527); also: nearly all actives have a fitted effect of over 35% in size
# Conditions: HEK293T RXRa-UAS-bla, beta-lactamase ratio, 16 h; series mostly up to 76.8 µM
# Text: U.S. Tox21 Program National Center for Advancing Translational Sciences [NCATS] NIH Chemical Genomics Center [NCGC] U.S. Environmental Protection Agency [EPA] National Institutes of Environmental Health Sciences [NIEHS] National Toxicology Program [NTP] U.S. Food and Drug Administration [FDA] Tox21 Assay Overview: The Retinoid X receptor (RXR), a nuclear hormone receptor expressed in liver, spleen, placenta, epidermis, central nervous system. These receptors are able to form homo and heterodimers with other nuclear receptors and due to this heterodimerizing ability, RXR functions as master regulators producing diverse physiological effects. Three subtypes of RXR exist; alpha, beta and gamma. Retinoid X receptor alpha (RXR-alpha) has potential roles in metabolic signaling pathways, skin alopecia, dermal cysts, cardiac development, insulin sensitization etc. Therefore screening environmental chemicals on RXR-alpha signaling can be used for the studies focused on such therapeutic applications. For quantification of RXR-alpha ligands signaling, GeneBLAzer RXR alpha-UAS-bla HEK 293T (Life Technologies, Carlsbad, CA) cells containing a beta-lactamase reporter-gene under control of Retinoid X receptor-alpha response element were used to screen Tox21 10K library.
# Tox21 Assay Protocol Summary: RXR-alpha HEK 293T cells were dispensed at 2,000 cells/6 uL of assay medium containing 2% charcoal-stripped FBS using a Multidrop Combi (ThermoFisher Scientific, Waltham, MA) dispenser. The assay was performed in black wall/clear-bottom 1536-well plates (Greiner Bio-One North America Inc. Monroe, NC). 9-cis retinoic acid was used as a positive control in the agonist mode screen. After the assay plates were incubated at 37 C and 5% CO2 for 5 hr, 23 nL of compounds dissolved in DMSO, positive controls or DMSO only were transferred to the assay plate by a Pintool station (Kalypsys, San Diego, CA). The assay plates were incubated at 37 C and 5% CO2 for 16 hr. One uL of LiveBLAzer B/G FRET substrate (Life Technologies) was added using a Flying Reagent Dispenser (Aurora Discovery, San Diego, CA) and the plates were incubated at room temperature for 2 hr. Fluorescence intensity (405 nm excitation, 460/530 nm emission) was measured using an Envision plate reader (PerkinElmer, Shelton, CT).
# Potency is read from the fitted curve at half-maximal effect.
# Sequence of Retinoic acid receptor RXR-alpha (Homo sapiens) (P19793 whole entry, looked up): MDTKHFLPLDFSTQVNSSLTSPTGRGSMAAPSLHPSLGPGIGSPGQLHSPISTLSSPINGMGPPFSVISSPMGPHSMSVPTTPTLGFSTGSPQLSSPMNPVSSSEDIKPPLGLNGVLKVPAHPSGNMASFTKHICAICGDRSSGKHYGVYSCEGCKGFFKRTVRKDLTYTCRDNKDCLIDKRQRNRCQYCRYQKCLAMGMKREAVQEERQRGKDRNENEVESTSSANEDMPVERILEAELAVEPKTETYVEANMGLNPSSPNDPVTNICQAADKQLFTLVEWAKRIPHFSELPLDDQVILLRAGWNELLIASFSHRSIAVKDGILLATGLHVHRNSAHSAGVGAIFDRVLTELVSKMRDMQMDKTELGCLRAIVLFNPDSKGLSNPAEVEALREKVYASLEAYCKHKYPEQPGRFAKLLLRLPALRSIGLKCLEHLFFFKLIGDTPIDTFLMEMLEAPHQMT
Compound,Potency,activation
COc1ccc2cc([C@H](C)C(=O)O)ccc2c1,inactive,–
CCC(O)OCCCOC (stereo not given),inactive,–
Fc1ccc(Br)cc1,inactive,–
O=C(O)CC(C(=O)O)C(CC(=O)O)C(=O)O (stereo not given),inactive,–
CN(C)CCOCCN(C)C,inactive,–
C=C(C)C(=O)OCCOCCOCCOC(=O)C(=C)C,inactive,–
O=c1[nH]c(=O)n([C@H]2CCCO2)cc1F,17.4 µM (active) and inactive,–
OCC(CO)(CBr)CBr,inactive,–
C=CCNC(N)=S,inactive,–
OCc1cccnc1,inactive,–
O=C1CCC(N2C(=O)c3ccccc3C2=O)C(=O)N1 (stereo not given),inactive,–
CN(C)CCC(c1ccccc1)c1ccccn1 (stereo not given),inactive,–
Oc1cccc2ccccc12,inactive,–
O=[N+]([O-])c1ccc(/C=C/c2ccc([N+](=O)[O-])cc2S(=O)(=O)O)c(S(=O)(=O)O)c1,inactive,–
CCc1cccc(C)c1N,inactive,–
CCCCCC1=CCCC1=O,inactive,–
C=C(C)C(=O)O[C@H]1C[C@@H]2CC[C@@]1(C)C2(C)C,inactive,–
Nc1ccccc1[N+](=O)[O-],inactive,–
O=c1[nH]c(=O)n([C@H]2C[C@H](O)[C@@H](CO)O2)cc1Br,inactive,–
c1ccc2scnc2c1,inactive,–

Compound,Potency,activation
CC1=CC(=O)NS(=O)(=O)O1,inactive,–
O=C(O)[C@H](O)[C@@H](O)[C@H](O)[C@H](O)CO,inactive,–
CC(C)(N)CO,inactive,–
O=C(O)c1ccccc1C(c1ccc(O)cc1)c1ccc(O)cc1,inactive,–
CC1CCC2CC1C2(C)C (stereo not given),inactive,–
CCC(O)OC(O)CC (stereo not given),inactive,–
CC(O)COCC(C)O (stereo not given),inactive,–
O=C(O)c1cc(C(=O)O)cc(S(=O)(=O)O)c1,inactive,–
O=c1[nH]nnc2ccccc12,inactive,–
COCCCOc1ccnc(CS(=O)c2nc3ccccc3[nH]2)c1C (stereo not given),inactive,–
O=C(O)CCCCCCCCCCC(=O)O,inactive,–
C[C@H]1C[C@H]2[C@@H]3CCC4=CC(=O)C=C[C@]4(C)[C@@]3(F)[C@@H](O)C[C@]2(C)[C@@]1(O)C(=O)CO,inactive,–
CCCCN(CCCC)CCCC,inactive,–
CCCCCCCCCCCCS,inactive,–
CC(=O)OCC(=O)[C@@]12N=C(C)O[C@@H]1C[C@H]1[C@@H]3CCC4=CC(=O)C=C[C@]4(C)[C@H]3[C@@H](O)C[C@@]12C,inactive,–
O=C(Oc1ccccc1)c1ccccc1,inactive,–
NNc1nncc2ccccc12,–,-4.54% [at 15.8 µM] (inactive)
O=C=NCCCCCCN=C=O,inactive,–
Cc1ccc2oc(=O)ccc2c1,inactive,–
CC(=O)CC(=O)Nc1ccccc1C,inactive,–

# Source: PubChem BioAssay (Tox21)
